Inconclusive results are not listed. Entries that show only a call come without a potency. The source made the active and inactive calls. The call rests on the fitted dose curve; in most records, active means well fitted inhibition curve with a large enough effect; inconclusive means small, poorly fitted or top-dose-only effect; inactive means flat fitted curve, though single readings scatter.
Potency means the concentration at half of the fitted maximal effect.

This assay has as its system MCC-13. Briefly: qHTS assay to identify novel small-molecules to repurpose for Merkel cell carcinoma treatment (AID 1296009). Further: nearly all actives have a fitted effect of over 60% in size. The settings on record: MCC and control cell lines, CellTiter-Glo viability, 72 h; series mostly up to 46 µM. In outline: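 Cells were treated for 72 hr at 37 degree celsius with compounds in 8- or 11-point dose response. Viability was read by CellTiter-Glo luminescence, normalized to no-cell (cytotoxicity) and DMSO controls.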
A general note: qHTS replaces the single test concentration by a dilution series.
As to `COc1nccc(-c2c(-c3ccc(F)cc3)ncn2C2CCC(O)CC2)n1` (stereo not drawn), the Potency result was “inactive”. As for `CNc1nc(Nc2ccc(C(=O)N3CCOCC3)cc2OC)ncc1Cl`, the entry is “inactive”; as for `O=C1C(c2c(O)[nH]c3ccccc23)=Nc2ccccc21`, “inactive”; as for `COc1cc(Nc2nc3ccccc3nc2NS(=O)(=O)c2ccc(NC(=O)c3ccc(C)c(OC)c3)cc2)cc(OC)c1`, “inactive”. Under `NS(=O)(=O)c1cc(Cl)c(Cl)c(S(N)(=O)=O)c1` stands “inactive”; under `CN1C(=O)C(Cc2c[nH]c3ccccc23)NC1=S` (stereo not drawn), “inactive”; under `CN1c2ccccc2C(=O)N2CCc3c([nH]c4ccccc34)C21` (stereo not drawn), “inactive”.

As to `CC1CCN(c2cc(N3CCN(C)CC3)ccc2NC(=O)c2cc(C#N)c[nH]2)CC1`, the Potency entry is “inactive”.

As to `COc1ccnc(CS(=O)c2nc3ccc(OC(F)F)cc3[nH]2)c1OC` (stereo not drawn), the Potency entry is “inactive”.

As for `c1cc(OCCN2CCCCC2)cc(-c2n[nH]c3ccc(-c4ncn[nH]4)cc23)c1`, the Potency result was “inactive”. As for `CCOC(=O)[C@H](CCc1ccccc1)N[C@@H](C)C(=O)N1CCCC1C(=O)O` (stereo partly drawn), the entry is “inactive”. Turning to `O=C(CO)N1CCC(c2[nH]nc(-c3ccc(Cl)cc3)c2-c2ccncn2)CC1`, the Potency result was “inactive”.

For the molecule `Cc1ccccc1-n1c(Cn2nc(-c3cccc(O)c3)c3c(N)ncnc32)nc2cccc(C)c2c1=O`, the Potency was 18.7 µM (active). Under `CC(C)(OCc1nn(Cc2ccccc2)c2ccccc12)C(=O)O` stands “inactive”; under `Cc1ccccc1C(C(=O)NC1CCCCC1)N(C(=O)CNc1ccc(C#N)cc1)c1cccc(F)c1` (stereo not drawn), “inactive”; under `O=c1cc(-c2ccc(O)c(O)c2)oc2cc(O)cc(O)c12`, “inactive”. Under `COc1nc(C)cnc1NS(=O)(=O)c1cccnc1-c1ccc(-c2nnco2)cc1` stands “inactive”. In the case of `O=C(c1ccc(C(=O)N2CCC(N3CCCC3)CC2)c(Nc2ccccc2)c1)N1CCC(N2CCCC2)CC1`, the Potency result is “inactive”.

Consider `CC(=O)N1CCN(c2ccc(OCc3nn(C)c(C)c3-c3cccc4c(CCCOc5cc(C)c(Cl)c(C)c5)c(C(=O)O)n(Cc5cccnc5)c34)cc2)CC1`, for which the Potency entry is “inactive”. As for `c1ccc(CNc2nc(N3CCOc4ccccc43)nc3c2CCCC3)cc1`, the entry is “inactive”; as for `Cn1c(=O)c(-c2c(Cl)cccc2Cl)cc2cnc(Nc3cccc(C(=O)O)c3)nc21`, “inactive”; as for `CCN1C[C@H](C)n2c(c(O)c3c(=O)n(Cc4ccc(F)c(Cl)c4)nc(C(=O)NC)c32)C1=O`, “inactive”. As to `COc1ccc(CCC(=O)Nc2nc3ccc(Cl)cc3s2)cc1OC`, the Potency result was “inactive”. As for `Cc1cc2c(cc1C1(c3ccc(C(=O)O)cn3)CC1)C(C)(C)CCC2(C)C`, the entry is “inactive”. As for `COc1cc2ncnc(Nc3cc(Br)c(O)c(Br)c3)c2cc1OC`, the entry is “inactive”; as for `O=C(O)CCNc1cc(N2CCc3ccccc3CC2)nc(-c2ccccn2)n1`, “inactive”; as for `CN1CCC(COc2cnc(-c3cccc(Cn4nc(-c5cccc(C#N)c5)ccc4=O)c3)nc2)CC1`, “inactive”.

Regarding `C[C@@]1(c2cc(-c3cncnc3)c(F)cc2F)CCSC(N)=N1`, the Potency entry is “inactive”.

In the case of `C[C@H](c1ccc(F)cc1CCCC(=O)O)N(c1cc(F)ccc1F)S(=O)(=O)c1ccc(Cl)cc1`, the Potency entry was “inactive”. In the case of `COc1ccc(-c2cc(=O)c3c(O)cc(O[C@@H]4O[C@H](CO[C@@H]5O[C@@H](C)[C@H](O)[C@@H](O)[C@@H]5O)[C@@H](O)[C@H](O)[C@@H]4O)cc3o2)cc1O`, the Potency result was “inactive”. On to `COC(=O)N1CCN(Cc2cccc(NC(=O)Nc3ccc(C)nc3)c2F)CC1`, for which the Potency result is “inactive”. As for `Cc1cnc(-c2cc(N3CCN(C(=O)CCS(C)(=O)=O)CC3)ncc2Cl)c(C)c1`, the entry is “inactive”; as for `NC(=O)c1ccc(N(C(N)=O)c2c(F)cccc2F)nc1-c1ccc(F)cc1F`, “inactive”.
